Data reported in PubChem BioAssay AID1159580 (chemical genetic matrix, 2015).
Screen size: about 5,500 compounds; about 2,000 (36%) were called active. Not shown: some 18% with an inconclusive outcome. No stated cut-off is given here; in the data, active means normalized growth mostly below about 0.91 (no sharp cut-off); inconclusive means no clear call, values can overlap the other calls; inactive means mostly above about 0.92. Some of the results follow.

Test: chemical genetic growth profiling, strain panel (AID 1159580);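 further: tested at 20 µM; growth read once vehicle control cultures reached saturation at 30 °C; 1 = growth at the plate median or of vehicle wells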
Conditions: growth OD

Measured: normalized growth

CCCC(=O)Nc1ccc(OCC(O)CNC(C)C)c(C(C)=O)c1 (configuration not stated)
inactive: S. cerevisiae deletion strains, locus YJR075W, strain HOC1, stronger effect = lower value 1.03 | S. cerevisiae deletion strains, locus YKL009W, strain mrt4, stronger effect = lower value 1.02 | S. cerevisiae deletion strains, locus YKL068W, stronger effect = lower value 1.02 | S. cerevisiae deletion strains, locus YKL085W, strain MDH1 (second series), stronger effect = lower value 1.01 | S. cerevisiae deletion strains, locus YKL085W, strain MDH1, stronger effect = lower value 1.01 | S. cerevisiae deletion strains, locus YKL160W, strain elf1, stronger effect = lower value 1.02 | S. cerevisiae deletion strains, locus YKL190W, strain CNB1, stronger effect = lower value 1.01 | S. cerevisiae deletion strains, locus YKR001C, strain vps1, stronger effect = lower value 1.04 | S. cerevisiae deletion strains, locus YKR026C, strain gcn3, stronger effect = lower value 1.01 | S. cerevisiae deletion strains, locus YKR091W, strain srl3, stronger effect = lower value 1 | S. cerevisiae deletion strains, locus YLL001W, strain dnm1, stronger effect = lower value 1.02 | S. cerevisiae deletion strains, locus YLL026W, stronger effect = lower value 1.01 | S. cerevisiae deletion strains, locus YLL041C, strain sdh2, stronger effect = lower value 1.01 | S. cerevisiae deletion strains, locus YLR027C, strain aat2, stronger effect = lower value 1.01 | S. cerevisiae deletion strains, locus YLR039C, strain RIC1, stronger effect = lower value 1.06 | S. cerevisiae deletion strains, locus YLR058C, strain SHM2, stronger effect = lower value 1.01 | S. cerevisiae deletion strains, locus YLR102C, strain apc9, stronger effect = lower value 1.01 | S. cerevisiae deletion strains, locus YLR113W, strain HOG1, stronger effect = lower value 0.999 | S. cerevisiae deletion strains, locus YLR221C, strain rsa3, stronger effect = lower value 1.01 | S. cerevisiae deletion strains, locus YLR258W, strain gsy2, stronger effect = lower value 1.02 | S. cerevisiae deletion strains, locus YLR262C, strain YPT6 (second series), stronger effect = lower value 1.02 | S. cerevisiae deletion strains, locus YLR262C, strain YPT6, stronger effect = lower value 1.02 | S. cerevisiae deletion strains, locus YLR268W, strain sec22, stronger effect = lower value 1.05 | S. cerevisiae deletion strains, locus YLR320W, strain mms22, stronger effect = lower value 1 | S. cerevisiae deletion strains, locus YLR330W, strain CHS5, stronger effect = lower value 1.01 | S. cerevisiae deletion strains, locus YLR342W, strain FKS1 (second series), stronger effect = lower value 1 | S. cerevisiae deletion strains, locus YLR342W, strain FKS1, stronger effect = lower value 1.01 | S. cerevisiae deletion strains, locus YLR357W, strain rsc2, stronger effect = lower value 0.97 | S. cerevisiae deletion strains, locus YLR370C, strain arc18, stronger effect = lower value 1.02 | S. cerevisiae deletion strains, locus YLR371W, strain rom2, stronger effect = lower value 1.02 | S. cerevisiae deletion strains, locus YLR384C, strain iki3, stronger effect = lower value 1.01 | S. cerevisiae deletion strains, locus YLR418C, strain cdc73, stronger effect = lower value 1.05 | S. cerevisiae deletion strains, locus YML016C, strain PPZ1, stronger effect = lower value 1.01 | S. cerevisiae deletion strains, locus YML032C, strain rad52, stronger effect = lower value 1.02 | S. cerevisiae deletion strains, locus YML120C, strain ndi1, stronger effect = lower value 0.999 | S. cerevisiae deletion strains, locus YML124C, strain tub3, stronger effect = lower value 1.02 | S. cerevisiae deletion strains, locus YMR058W, strain fet3, stronger effect = lower value 1 | S. cerevisiae deletion strains, locus YMR078C, strain ctf18, stronger effect = lower value 1.02 | S. cerevisiae deletion strains, locus YMR125W, strain sto1, stronger effect = lower value 1 | S. cerevisiae deletion strains, locus YMR129W, stronger effect = lower value 1.01 | S. cerevisiae deletion strains, locus YMR205C, strain PFK2, stronger effect = lower value 1 | S. cerevisiae deletion strains, locus YMR223W, strain ubp8, stronger effect = lower value 1 | S. cerevisiae deletion strains, locus YMR231W, strain pep5, stronger effect = lower value 1.02 | S. cerevisiae deletion strains, locus YMR263W, strain SAP30, stronger effect = lower value 1.02 | S. cerevisiae deletion strains, locus YMR307W, strain GAS1, stronger effect = lower value 1.03 | S. cerevisiae deletion strains, locus YNL067W, strain RPL9B, stronger effect = lower value 1.03 | S. cerevisiae deletion strains, locus YNL071W, strain lat1, stronger effect = lower value 1.02 | S. cerevisiae deletion strains, locus YNL128W, strain TEP1, stronger effect = lower value 1.01 | S. cerevisiae deletion strains, locus YNL153C, strain GIM3, stronger effect = lower value 1.02 | S. cerevisiae deletion strains, locus YNL183C, strain NPR1, stronger effect = lower value 0.97 | S. cerevisiae deletion strains, locus YNL209W, strain ssb2, stronger effect = lower value 1.04 | S. cerevisiae deletion strains, locus YNL233W, strain BNI4, stronger effect = lower value 1.01 | S. cerevisiae deletion strains, locus YNL248C, strain rpa49, stronger effect = lower value 1.03 | S. cerevisiae deletion strains, locus YNL250W, strain rad50, stronger effect = lower value 1.01 | S. cerevisiae deletion strains, locus YNL271C, strain bni1, stronger effect = lower value 1.02 | S. cerevisiae deletion strains, locus YNL298W, strain CLA4, stronger effect = lower value 1.02 | S. cerevisiae deletion strains, locus YNL307C, strain MCK1, stronger effect = lower value 1.02 | S. cerevisiae deletion strains, locus YNL322C, strain KRE1 (second series), stronger effect = lower value 1.03 | S. cerevisiae deletion strains, locus YNL322C, strain KRE1, stronger effect = lower value 1.01 | S. cerevisiae deletion strains, locus YNR049C, strain mso1, stronger effect = lower value 1.01 | S. cerevisiae deletion strains, locus YNR052C, strain pop2, stronger effect = lower value 1.02 | S. cerevisiae deletion strains, locus YOL006C, strain TOP1, stronger effect = lower value 1.07 | S. cerevisiae deletion strains, locus YOL012C, strain htz1 0.744 | S. cerevisiae deletion strains, locus YOL147C, strain pex11, stronger effect = lower value 1.02 | S. cerevisiae deletion strains, locus YOR001W, strain rrp6, stronger effect = lower value 1.01 | S. cerevisiae deletion strains, locus YOR061W, strain CKA2, stronger effect = lower value 1.01 | S. cerevisiae deletion strains, locus YOR069W, strain VPS5, stronger effect = lower value 1.01 | S. cerevisiae deletion strains, locus YOR070C, strain gyp1, stronger effect = lower value 1.02 | S. cerevisiae deletion strains, locus YOR080W, strain dia2, stronger effect = lower value 1.02 | S. cerevisiae deletion strains, locus YOR083W, strain WHI5, stronger effect = lower value 0.988 | S. cerevisiae deletion strains, locus YOR106W, strain vam3, stronger effect = lower value 1.03 | S. cerevisiae deletion strains, locus YOR136W, strain idh2, stronger effect = lower value 1.01 | S. cerevisiae deletion strains, locus YOR144C, strain elg1, stronger effect = lower value 1.02 | S. cerevisiae deletion strains, locus YOR184W, strain ser1, stronger effect = lower value 1.03 | S. cerevisiae deletion strains, locus YOR231W, strain MKK1, stronger effect = lower value 0.993 | S. cerevisiae deletion strains, locus YOR265W, strain rbl2, stronger effect = lower value 1.02 | S. cerevisiae deletion strains, locus YOR270C, strain vph1, stronger effect = lower value 1.07 | S. cerevisiae deletion strains, locus YOR290C, strain snf2, stronger effect = lower value 1.05 | S. cerevisiae deletion strains, locus YOR316C, strain cot1, stronger effect = lower value 1.02 | S. cerevisiae deletion strains, locus YPL051W, strain arl3, stronger effect = lower value 1 | S. cerevisiae deletion strains, locus YPL055C, strain LGE1, stronger effect = lower value 1.07 | S. cerevisiae deletion strains, locus YPL078C, strain atp4, stronger effect = lower value 1.03 | S. cerevisiae deletion strains, locus YPL106C, strain sse1, stronger effect = lower value 1.02 | S. cerevisiae deletion strains, locus YPL240C, strain hsp82, stronger effect = lower value 1.03 | S. cerevisiae deletion strains, locus YPL241C, strain CIN2, stronger effect = lower value 1.01 | S. cerevisiae deletion strains, locus YPL256C, strain CLN2, stronger effect = lower value 0.992 | S. cerevisiae deletion strains, locus YPR119W, strain clb2, stronger effect = lower value 1.01 | S. cerevisiae deletion strains, locus YPR141C, strain kar3, stronger effect = lower value 1.01 | S. cerevisiae deletion strains, locus YPR163C, strain tif3, stronger effect = lower value 1.02 | S. cerevisiae deletion strains, locus YPR167C, strain met16, stronger effect = lower value 1.01 | S. cerevisiae deletion strains, strain wtn01, stronger effect = lower value 1.03 | S. cerevisiae strains, strain wild type, stronger effect = lower value 1.02
